GAA850 FXN act: activators of GAA850 frataxin (FXN) promoter | hit rate 0.56% among 360,000 | HEK293 lucGAA850 FXN promoter luciferase reporter, 24 h; percent of 10 µM SAHA response | activation, % at 6 µM;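 active means activation above the average of all compounds screened plus 3 SD, cutoff fixed separately per campaign, cut at about 7.5% in these data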;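 further: 0% = DMSO wells and 100% = 10 µM SAHA wells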
F508del corr: CFTR F508del correction in bronchial cells. AID 720511. hit rate 0.36% among 350,000. CFBE cells, YFP halide quenching; stimulated with forskolin plus potentiator P3; % fluorescence drop versus neutral controls. activity (quench increase), % at 7.58 µM;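 active means mean added fluorescence quench of at least 8% versus neutral control, with both replicates also reaching 8%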;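 further: cells transiently co-express mutant CFTR-F508del with the halide-sensitive YFP; corrector assay measuring rescue of mutant channel to the surface after 24 h compound exposure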
HIV Env fusion: inhibitors of HIV Env-mediated cell fusion | HeLa-JRFL Env/CEM21 cell fusion, luciferase | inhibition, % at 12.3 µM | AID 651610 | hit rate 1.1% among 360,000;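 active means mean replicate inhibition score of at least 50 and every replicate individually at or above 50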;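 further: 0% = plate neutral controls and 100% = maraviroc near 300 nM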
EWS-Fli block: blocks EWS/Fli oncoprotein-driven transcription | inhibition, % at 12.6 µM | A673 NR0B1-luciferase reporter, viability-normalised | AID 651661 | hit rate 0.67% among 350,000;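 active means mean inhibition of at least 50% after viability correction, with every replicate also passing that limit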;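 further: firefly luciferase signal divided by Alamar Blue viability fluorescence both relative to DMSO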
PAX8 reporter: PAX8 transcriptional activity inhibition; hit rate 1.2% among 360,000; AID 652154; RMG-I TPO-luciferase reporter, SteadyGlo, 24 h; inhibition, % at 12.6 µM;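 active means mean replicate inhibition at least 60% with every replicate also reaching 60%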;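 further: luciferase light reporting Pax8 driven TPO promoter activity; plate controls were median of neutral control wells for no effect and mitoxantrone controls for full effect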
Starred values were filed as active, the others as inactive; / = no result given; [ ] = another dose, or the depositor's remark. Compounds with a hit are over-represented: about 2.5% of the library has one in this group of screens.

SMILES	GAA850 FXN act	F508del corr	HIV Env fusion	EWS-Fli block	PAX8 reporter
CC(Oc1ccc(Cl)cc1Cl)C(=O)Nc1ccc2oc(-c3ccncc3)nc2c1 (stereo not drawn)	-1	/	64*	/	-13
COCCNC(=O)C[C@H]1CC[C@H](NS(=O)(=O)c2ccc(C)cc2)[C@H](CO)O1	/	1	5[16.7 µM]	-3	-1
O=C(c1ccc2oc(CCc3ccccc3)nc2c1)N1CCC(O)CC1	2	1	-39	-37	-32
CC(C)NC(=O)NC(=O)COC(=O)c1ccc(S(=O)(=O)Nc2ccccc2)cc1	2	23*	-5	10	-6
Cc1noc(C)c1NC(=O)Nc1ccc2c(c1)C(=O)N([C@@H](C)CO)C[C@@H](C)[C@H](CN(C)C(=O)Nc1cccc3ccccc13)O2	/	0	/	-6	/
Cc1cc2c(cc(C(=O)OC(C)C(=O)NCc3ccc(F)cc3)n2C)o1 (stereo not drawn)	2	29*	/	-1	2
COc1ccccc1NC(=O)N1CCN(c2ccnc3cc(Cl)ccc23)CC1	1	0	26	-14	0
C[C@@H]1CN([C@@H](C)CO)S(=O)(=O)c2ccc(C#C[C@@H](C)O)cc2O[C@@H]1CN(C)Cc1ccc(-c2ccccc2)cc1	/	1	/	11	77*
COc1ccc(CN2C(=O)C(C)Nc3ncnc(N4CCOCC4)c32)cc1 (stereo not drawn)	-1	-3	-105	16	69*
CCNC(=O)[C@H]1[C@H](CO)[C@H]2Cn3c(ccc(C4=CCCC4)c3=O)[C@@H]1N2Cc1cccnc1	/	0	/	-4	-9
C[C@H](CO)N1C[C@H](C)[C@@H](CN(C)S(=O)(=O)c2ccc(F)cc2)OCCCC[C@H](C)Oc2ccc(NC(=O)Nc3ccc(C(F)(F)F)cc3)cc2C1=O	/	7	57*[16.7 µM]	1	34
O=c1c2ccccc2sc2c(CO)ccc(NCCN3CCCCC3)c12	-2	17*	7	15	47
COc1cc(C2Oc3ccccc3C=C2[N+](=O)[O-])cc(OC)c1OC (stereo not drawn)	-4	-13	-42	52*	-6
C[C@H]1CCCCO[C@H](CN(C)C(=O)C2CCCCC2)[C@@H](C)CN([C@@H](C)CO)C(=O)c2cc(NS(C)(=O)=O)ccc2O1	/	2	1[16.7 µM]	-6	17
CNC(=O)C[C@H]1CC[C@@H]2[C@H](COC[C@H](O)CN2C(=O)Nc2cccc(OC)c2)O1	/	-3	/	-15	-4
C[C@@H]1CCCCO[C@H](CN(C)S(=O)(=O)c2ccc(F)cc2)[C@@H](C)CN([C@@H](C)CO)C(=O)c2cc(NC(=O)Nc3ccc(C(F)(F)F)cc3)ccc2O1	/	5	38[16.7 µM]	49	65*
CN1c2ccc(C3=CCCCC3)cc2[C@H]2[C@H](CCN2C(=O)NC2CCCC2)[C@@H]1CO	/	0	/	7	/
COc1ccccc1NC(=S)Nc1cccc2cnccc12	-1	0	58*	5	2
COc1ccc(Cc2c(-c3ccc(C)cc3)nc3c(C)cc(Br)cn23)c(C)c1	/	-8	-12	-9	22
O=S(=O)(c1cccc(-c2nnc(-c3ccc(Br)cc3)o2)c1)N1CCCCCC1	0	/	60*	/	/
COc1ccc(CC(=O)N2N=C(c3ccncc3)CC2(O)C(F)(F)F)cc1 (stereo not drawn)	-4	6	-9	53*	31
C[C@@H]1CN([C@@H](C)CO)C(=O)c2cccc(NC(=O)c3ccncc3)c2O[C@H]1CN(C)CC1CCCCC1	/	-1	99*[16.7 µM]	-9	4
C[C@H](CO)N1C[C@H](C)[C@H](CN(C)CC2CCCCC2)OCCCC[C@H](C)Oc2ccc(NC(=O)Nc3ccc(F)cc3)cc2C1=O	/	0	4[16.7 µM]	-9	2
C[C@@H]1CN([C@@H](C)CO)S(=O)(=O)c2ccc(-c3ccccc3)cc2O[C@@H]1CN(C)Cc1ccncc1	/	2	12[16.7 µM]	-4	/
COc1ccc(OCCN(C)Cc2c(O)ccc3ccccc23)cc1	1	0	18	8	62*
SMILES	GAA850 FXN act	F508del corr	HIV Env fusion	EWS-Fli block	PAX8 reporter
C[C@@H]1CN([C@H](C)CO)C(=O)Cc2cc(NC(=O)Cn3cnnn3)ccc2O[C@H]1CN(C)Cc1ccc(C(=O)O)cc1	/	-2	2[16.7 µM]	-5	/
Cc1ccc(S(=O)(=O)N(C)C[C@@H]2Oc3ncc(-c4ccncc4)cc3C(=O)N([C@H](C)CO)C[C@H]2C)cc1	/	0	/	-4	10
C[C@@H]1CCCCO[C@@H](CN(C)C(=O)Nc2ccc(C(F)(F)F)cc2)[C@H](C)CN([C@@H](C)CO)C(=O)c2cc(NC(=O)Nc3ccc(C(F)(F)F)cc3)ccc2O1	/	-1	36[16.7 µM]	-14	77*
C[C@@H]1CCCCO[C@H](CN(C)C(=O)NC2CCCCC2)[C@H](C)CN([C@@H](C)CO)C(=O)c2cc(NS(=O)(=O)c3ccc(Cl)cc3)ccc2O1	/	5	-23[16.7 µM]	-5	80*
O=C(C[C@@H]1C[C@H]2c3cc(NC(=O)c4cccnc4)ccc3O[C@H]2[C@@H](CO)O1)NC1CCCC1	/	2	/	2	/
CC(CNC(=S)Nc1cc(F)cc(F)c1)CSc1ccc(Cl)cc1 (stereo not drawn)	-1	-3	78*	10	-158
COC(=O)[C@]12C[C@H](CC(=O)NCc3ccc(OC)c(OC)c3)C(=O)N(CCc3ccc(OC)c(OC)c3)C1=C[C@H](C(C)(C)C)O[C@@H]2C	/	0	58*	5	-5
CN(C)CCCNC(=O)C[C@@H]1CC[C@@H]2[C@@H](COc3ccc(NC(=O)c4ccc5c(c4)OCO5)cc3C(=O)N2C)O1	/	6	-5[16.7 µM]	-26	-45
O=C(Nc1cccc(Br)c1)c1ccc2c(c1)SC1=NS(=O)(=O)CCN12	-2	2	14	28	88*
COc1cccc(C#Cc2ccc([C@@H]3[C@@H](CO)N(C(=O)C4CCCC4)[C@H]3C#N)cc2)c1	/	3	/	32	/
C[C@@H]1CN([C@@H](C)CO)C(=O)Cc2cc(NC(=O)Nc3ccc(C(F)(F)F)cc3)ccc2O[C@@H]1CN(C)C(=O)Nc1cccc2ccccc12	/	2	-16[16.7 µM]	68*	43
O=S(=O)(c1ccc(OCc2ccc(Br)cc2)cc1)N1CCOCC1	1	19*	/	4	0
O=C(NCC[C@@H]1CC[C@@H](NS(=O)(=O)c2cccc(F)c2)[C@@H](CO)O1)C1CCOCC1	/	1	1[16.7 µM]	0	/
COc1ccc(-c2cn[nH]c2-c2ccc(OCc3ccc([N+](=O)[O-])cc3)cc2O)cc1	-2	/	73*	0	-15
CC(C)(C)OC(=O)NCCCC[C@H](NC(=O)c1nc[nH]c1C(=O)N[C@@H](CCCCNC(=O)OC(C)(C)C)C(=O)OC(C)(C)C)C(=O)OC(C)(C)C	-4	5	5	17	76*
CCOc1ccccc1C=C1CCc2ccccc2C1=O	3	1	-25	-41	-20
C[C@@H]1CCCCO[C@H](CN(C)C(=O)Nc2ccc(C(F)(F)F)cc2)[C@H](C)CN([C@H](C)CO)C(=O)c2cc(NC(=O)Cc3ccccc3)ccc2O1	/	0	26[16.7 µM]	10	10
OC[C@H]1[C@@H](c2ccc(-c3ccncc3)cc2)[C@@H]2CN(Cc3ccccn3)CCCCN12	/	1	/	/	-13
O=C(C[C@H]1CC[C@H]2[C@@H](COC[C@@H](O)CN2Cc2cccc(C(F)(F)F)c2)O1)NCc1ccc(F)cc1	/	1	/	0	11
C[C@@H](NC(=O)C[C@H]1C[C@H]2c3cc(NC(=O)C4CCOCC4)ccc3O[C@H]2[C@H](CO)O1)c1ccccc1	/	2	2[16.7 µM]	0	4
C[C@H](CO)N1C[C@H](C)[C@H](CN(C)C(=O)Nc2ccccc2)Oc2ccc(NS(C)(=O)=O)cc2C1=O	/	0	/	-1	-8

Screening data: PubChem, several laboratories
